Source: PubChem (National Center for Advancing Translational Sciences (NCATS))
HCV inh = qHTS Assay for Inhibitors of Hepatitis C Virus (HCV); Potency, µM (series often up to 41.8 µM), for inactives: at the highest dose activity change, negative = inhibition, usual class: inhibitors; 340,000 tested, 3.4% active; Huh7.5.1 HCVcc-Cre infection, luciferase reporter, 44 h; note: potency is the fitted concentration of half-maximal effect; % is set by controls: 0 for no effect and ±100 for the full control effect
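After 44 h co-culture of compound, cells and HCVcc-Cre (~0.5 moi), substrate is added for 15 min at room temperature and luciferase measured over 15 sec. Cells were seeded at 1,000/well and pre-cultured 4 h.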
SARS PLP yeast = qHTS of Yeast-based Assay for SARS-CoV PLP; S. cerevisiae expressing SARS-CoV PLpro, growth rescue; Potency, µM (top dose mostly 32.9 µM), inactives show at the highest dose activity, positive = growth rescue, hits mostly activators; AID 485353, 2010; 330,000 tested, 0.19% active; calls by dose curve; note: potency is the fitted concentration of half-maximal effect; 0% is about no effect; nearly all actives have a fitted effect of over 55% in size
Pf growth 96h = Primary qHTS for delayed death inhibitors of the malarial parasite plastid, 96 hour incubation; P. falciparum luciferase reporter growth, 96 h; Potency, µM (doses to about 28.7 µM), for inactives: at the highest dose activity change, negative = inhibition, usual class: inhibitors; 320,000 tested, 6.9% active; note: potency is the fitted concentration of half-maximal effect; % is set by controls: 0 for no effect and ±100 for the full control effect
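Parasite growth measured via integrated firefly luciferase reporter in P. falciparum. Infected erythrocytes at 2% hematocrit, 0.05% parasitemia final were treated 96 hours at 37 C under 5% CO2, and luminescence was read.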
HCMV antiviral = qHTS Assay for inhibitors of the human cytomegalovirus (HCMV) | HFF cells, HCMV-luciferase reporter, 72 h; stronger effect = lower value | activity change, negative = inhibition, % at 57.5 µM | 410,000 tested, 4.5% active | AID 1259415, 2018; in the data active = activity change below about -60%; inconclusive = no clear call, values can overlap the other calls; inactive = above about -39%; note: % is set by controls: 0 for no effect and ±100 for the full control effect
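Compounds were evaluated in HFFs infected with an HCMV luciferase reporter virus (MOI 1 PFU/cell). Luciferase in lysates collected 72 h post infection served as the replication measure.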
Sm TGR inh = qHTS Assay for the Inhibitors of Schistosoma Mansoni Peroxiredoxins; purified TGR, DTNB reduction, TNB absorbance 405 nm; Potency, µM (highest dose often 114 µM), without a hit: at the highest dose activity change, negative = inhibition, actives largely listed as inhibitors; 360,000 tested, 3% active; note: potency is the fitted concentration of half-maximal effect; % is set by controls: 0 for no effect and ±100 for the full control effect; nearly all actives have a fitted effect of over 60% in size
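Kinetic colorimetric format: TGR-catalysed, NADPH-driven DTNB reduction monitored via TNB absorbance. Enzyme dispensed at 20 nM; compound exposure 15 min at room temperature before reaction start.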
Pf growth 48h = Primary qHTS for delayed death inhibitors of the malarial parasite plastid, 48 hour incubation; P. falciparum luciferase growth in erythrocytes, 48 h; Potency, µM (series often up to 28.7 µM), without a hit: at the top dose activity change, negative = inhibition, usual class: inhibitors; 310,000 tested, 5.9% active; note: potency is the fitted concentration of half-maximal effect; % is set by controls: 0 for no effect and ±100 for the full control effect
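Firefly luciferase activity from engineered P. falciparum reports growth; inhibitors lower the luminescent signal. Cultures contained 2% hematocrit erythrocytes at 0.1% final parasitemia.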
An asterisk follows results filed as active; ? = inconclusive; · = not tested or not shown. Shown are actives, neighbours in structure and some others; about 15% of the full set was active somewhere. Unless noted, calls come from the whole dose curve; as a rule, active = well fitted curve in the direction sought with a large enough effect; inconclusive = small, poorly fitted or top-dose-only effect, or another doubt; inactive = no such curve, though single readings can be large; an effect the other way counts as inactive or inconclusive.

SMILES | HCV inh | SARS PLP yeast | Pf growth 96h | HCMV antiviral | Sm TGR inh | Pf growth 48h
COc1ccc2nc3c(cc2c1)c(NC(=O)c1cccs1)nn3CC(C)C | ? | -9% | 31% | -84* | 1% | ?
CC1CCN(C(=O)c2ccc(S(=O)(=O)Cc3cccc(F)c3)c([N+](=O)[O-])c2)CC1 | 1% | -19% | ? | -84* | 3.5µM* | -29%
O=C(/C=C/c1ccc(F)cc1)NC(=S)N1CCCCC1c1cccnc1 (centres undefined) | -6% | 1% | -7% | -11 | -3% | 4%
CCCCN1CCc2c([nH]c3ccccc23)C1=O | -6% | -1% | -6% | 71 | -7% | 84%
CC(=O)N1CCN(Cc2nc3cc(NC(=O)c4cccc(Br)c4)ccc3n2C)CC1 | 18µM* | 0% | 6% | -73* | -3% | 24%
Cc1ccc(CNC(=O)CCCN2C(=O)CCn3nc(-c4cccn4C)cc32)cc1 | · | · | · | 15 | -22% | ·
COc1cccc(CN(C)C(=O)c2ccc(S(=O)(=O)Nc3cccc(C)c3C)cc2)c1OC | · | · | · | 0 | · | ·
Cc1ccc(C)c(NC(=O)C2C3CCCC2C3c2ccccc2)c1 (centres undefined) | 12% | 11% | 12µM* | -23 | 0% | -6%
O=C(/C=C/c1cc(Br)ccc1O)c1ccco1 | ? | -21% | 22% | -79* | 14µM* | -1%
Cc1ccc(NC(=O)CCS(=O)(=O)c2cccc3nonc23)cc1Cl | 0% | 2% | 6% | ? | -35% | -11%
Cc1cc2nc(-c3ccccc3)c(-c3c(F)cc(F)cc3F)nc2cc1C | · | · | · | -14 | · | ·
Cc1ccc(/C=C/C(=O)Nc2ccccc2C(N)=O)cc1 | -1% | -20% | -20% | 69 | 5% | 265%
O=C1N=C(N2CCCC2)CN1c1ccccc1 | 12% | 2% | 7% | -6 | -6% | 8%
N#CN1CCC(NS(=O)(=O)c2ccc(C(F)(F)F)cc2)CC1 | · | 8% | · | -6 | · | ·
CC(=O)Nc1cccc2c1Cc1cc([N+](=O)[O-])ccc1-2 | 16% | · | · | -98* | · | ·
Cc1cc(C)c2c(c1)-c1c(ssc1=S)C(C)(C)N2C(=O)CN1C(=O)c2ccccc2C1=O | ? | -23% | ? | 10 | -7% | -113%
CCc1ccccc1N(CC(=O)O)S(C)(=O)=O | 21% | 10% | 15µM* | -3 | 12% | 11%
Cc1ccc2c(c1)N(C(=O)CSc1nncn1C)C(C)(C)c1ssc(=S)c1-2 | 10µM* | -3% | · | 7 | 1% | ?
C#C[C@]1(O)CCC2C3CCC4=Cc5oncc5CC4(C)C3CCC21C (some centres undefined) | -20% | · | · | -3 | · | ·
NS(=O)(=O)c1ccc(N/N=C/c2cn(-c3ccccc3)nc2-c2cccs2)cc1 | 1.8µM* | -22% | 0.066µM* | -77* | -5% | 0.19µM*
Cc1ccc(C2CC(=O)C=C(NCC(C)C)C2)cc1 (centres undefined) | -7% | -9% | -1% | -81* | 4% | ?
O=C(COC(=O)CSc1ccc(Cl)cc1)Nc1ccccc1 | 14µM* | 7% | 63% | -9 | 18% | 18%
Cc1ccc(CNC(=O)c2ccc(N3CCC4(CC3)CC(c3cccc(Br)c3)=NO4)c(NC(=O)c3cccc(C)c3)c2)cc1 | -2% | -1% | -7% | 29 | -6% | ?
COc1ccc(S(=O)(=O)N(CC(C)C)CC(C)C)c2cccnc12 | -9% | -3% | 24% | 5 | 6% | ·
CC(=O)c1cccc(NC(=O)CSc2nnc3ccc(-c4ccc(Cl)cc4)nn23)c1 | · | · | · | -32 | 4% | ·
CCOc1ccc(NC(=O)CCn2c(=O)[nH]c3ccsc3c2=O)cc1 | 18% | -4% | 7.4µM* | -10 | -8% | ·
CCOC(=O)c1c(C)[nH]c(C)c1S(=O)(=O)N1CCCC(C(=O)NCc2ccc(N(C)C)cc2)C1 (centres undefined) | · | · | · | 3 | 4% | ·
